Experimental data taken from ChEMBL document CHEMBL1961873, “Compounds: GSK PKIS; Assays: Nanosyn kinase panel” (2012).

Tests used:
[1] = target: Tyrosine-protein kinase Fer (Homo sapiens) (UniProt P16591); settings: at 1 µM
[2] = target: Tyrosine-protein kinase Fes/Fps (Homo sapiens) (UniProt P07332); settings: at 0.1 µM
[3] = target: Tyrosine-protein kinase Fes/Fps (Homo sapiens) (UniProt P07332); settings: at 1 µM
[4] = target: Fibroblast growth factor receptor 1 (Homo sapiens) (UniProt P11362); settings: at 0.1 µM
Chain of Fibroblast growth factor receptor 1 (Homo sapiens) (P11362 22-822 limits assumed): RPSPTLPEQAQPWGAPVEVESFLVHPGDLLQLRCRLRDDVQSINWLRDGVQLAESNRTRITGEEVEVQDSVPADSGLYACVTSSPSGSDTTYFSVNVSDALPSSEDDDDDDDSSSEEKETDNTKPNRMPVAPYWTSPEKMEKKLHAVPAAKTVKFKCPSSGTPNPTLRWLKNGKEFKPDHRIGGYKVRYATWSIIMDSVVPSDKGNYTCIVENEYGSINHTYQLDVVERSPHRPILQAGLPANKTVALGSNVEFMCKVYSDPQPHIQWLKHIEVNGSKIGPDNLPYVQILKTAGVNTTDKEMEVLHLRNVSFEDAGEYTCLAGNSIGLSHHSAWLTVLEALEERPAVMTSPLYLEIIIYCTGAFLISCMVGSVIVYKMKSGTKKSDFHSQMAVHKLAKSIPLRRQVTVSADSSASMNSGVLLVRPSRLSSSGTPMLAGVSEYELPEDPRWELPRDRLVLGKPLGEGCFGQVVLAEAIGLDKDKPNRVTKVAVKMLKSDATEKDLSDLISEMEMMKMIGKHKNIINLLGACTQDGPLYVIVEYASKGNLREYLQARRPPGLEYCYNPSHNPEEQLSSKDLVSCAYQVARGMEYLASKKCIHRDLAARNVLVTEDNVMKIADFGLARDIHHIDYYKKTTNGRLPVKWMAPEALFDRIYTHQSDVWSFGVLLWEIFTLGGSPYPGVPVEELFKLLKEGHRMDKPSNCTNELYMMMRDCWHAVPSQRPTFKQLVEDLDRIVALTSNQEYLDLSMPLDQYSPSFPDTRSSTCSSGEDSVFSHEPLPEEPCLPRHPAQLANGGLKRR

[5] = target: Fibroblast growth factor receptor 1 (Homo sapiens) (UniProt P11362); settings: at 1 µM
[6] = target: Fibroblast growth factor receptor 2 (Homo sapiens) (UniProt P21802); settings: at 0.1 µM
Chain of Fibroblast growth factor receptor 2 (Homo sapiens) (P21802 22-821 limits assumed): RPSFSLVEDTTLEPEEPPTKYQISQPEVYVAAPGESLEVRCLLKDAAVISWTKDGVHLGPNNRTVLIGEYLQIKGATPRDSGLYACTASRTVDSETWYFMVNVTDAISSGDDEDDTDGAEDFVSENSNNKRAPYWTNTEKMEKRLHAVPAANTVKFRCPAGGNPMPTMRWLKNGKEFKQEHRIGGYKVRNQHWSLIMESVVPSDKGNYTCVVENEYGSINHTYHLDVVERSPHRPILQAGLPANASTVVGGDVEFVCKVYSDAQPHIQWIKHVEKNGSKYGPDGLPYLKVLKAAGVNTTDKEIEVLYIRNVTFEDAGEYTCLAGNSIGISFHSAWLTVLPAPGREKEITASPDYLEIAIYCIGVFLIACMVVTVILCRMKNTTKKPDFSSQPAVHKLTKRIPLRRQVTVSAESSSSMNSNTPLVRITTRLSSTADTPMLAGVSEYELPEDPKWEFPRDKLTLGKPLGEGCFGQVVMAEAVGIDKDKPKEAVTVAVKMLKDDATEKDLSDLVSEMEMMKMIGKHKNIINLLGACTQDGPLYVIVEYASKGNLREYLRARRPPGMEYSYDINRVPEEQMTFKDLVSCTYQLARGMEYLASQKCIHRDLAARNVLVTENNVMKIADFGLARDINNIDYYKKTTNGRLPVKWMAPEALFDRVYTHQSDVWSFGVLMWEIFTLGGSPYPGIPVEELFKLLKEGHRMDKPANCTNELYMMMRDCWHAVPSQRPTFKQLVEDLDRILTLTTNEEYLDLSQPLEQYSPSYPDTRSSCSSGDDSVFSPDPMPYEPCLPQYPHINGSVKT

[7] = target: Fibroblast growth factor receptor 2 (Homo sapiens) (UniProt P21802); settings: at 1 µM
[8] = target: Fibroblast growth factor receptor 3 (Homo sapiens) (UniProt P22607); settings: at 0.1 µM
[9] = target: Fibroblast growth factor receptor 3 (Homo sapiens) (UniProt P22607); settings: at 1 µM
[10] = target: Fibroblast growth factor receptor 4 (Homo sapiens) (UniProt P22455); settings: at 0.1 µM
Chain of Fibroblast growth factor receptor 4 (Homo sapiens) (P22455 22-802 limits assumed): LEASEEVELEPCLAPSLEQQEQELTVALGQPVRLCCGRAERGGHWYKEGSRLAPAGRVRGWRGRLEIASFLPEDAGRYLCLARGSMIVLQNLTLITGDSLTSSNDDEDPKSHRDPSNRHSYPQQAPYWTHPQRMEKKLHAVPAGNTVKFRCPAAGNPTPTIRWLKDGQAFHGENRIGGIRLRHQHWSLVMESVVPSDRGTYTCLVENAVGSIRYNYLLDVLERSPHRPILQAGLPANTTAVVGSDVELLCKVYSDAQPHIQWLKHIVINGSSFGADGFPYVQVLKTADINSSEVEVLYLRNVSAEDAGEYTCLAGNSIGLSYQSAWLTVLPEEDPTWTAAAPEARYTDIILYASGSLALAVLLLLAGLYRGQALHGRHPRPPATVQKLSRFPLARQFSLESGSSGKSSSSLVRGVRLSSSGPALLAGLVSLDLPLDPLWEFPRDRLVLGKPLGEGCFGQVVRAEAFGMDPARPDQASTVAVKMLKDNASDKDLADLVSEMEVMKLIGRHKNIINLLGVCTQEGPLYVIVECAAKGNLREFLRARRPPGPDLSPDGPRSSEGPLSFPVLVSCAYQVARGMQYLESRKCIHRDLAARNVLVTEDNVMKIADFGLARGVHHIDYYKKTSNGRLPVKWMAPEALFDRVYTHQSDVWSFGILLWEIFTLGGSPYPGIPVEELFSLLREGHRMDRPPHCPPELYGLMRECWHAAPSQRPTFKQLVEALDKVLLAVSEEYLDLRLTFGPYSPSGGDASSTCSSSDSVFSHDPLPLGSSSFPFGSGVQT

[11] = target: Fibroblast growth factor receptor 4 (Homo sapiens) (UniProt P22455); settings: at 1 µM
[12] = target: Tyrosine-protein kinase Fgr (Homo sapiens) (UniProt P09769); settings: at 0.1 µM
Chain of Tyrosine-protein kinase Fgr (Homo sapiens) (P09769 2-529 limits assumed): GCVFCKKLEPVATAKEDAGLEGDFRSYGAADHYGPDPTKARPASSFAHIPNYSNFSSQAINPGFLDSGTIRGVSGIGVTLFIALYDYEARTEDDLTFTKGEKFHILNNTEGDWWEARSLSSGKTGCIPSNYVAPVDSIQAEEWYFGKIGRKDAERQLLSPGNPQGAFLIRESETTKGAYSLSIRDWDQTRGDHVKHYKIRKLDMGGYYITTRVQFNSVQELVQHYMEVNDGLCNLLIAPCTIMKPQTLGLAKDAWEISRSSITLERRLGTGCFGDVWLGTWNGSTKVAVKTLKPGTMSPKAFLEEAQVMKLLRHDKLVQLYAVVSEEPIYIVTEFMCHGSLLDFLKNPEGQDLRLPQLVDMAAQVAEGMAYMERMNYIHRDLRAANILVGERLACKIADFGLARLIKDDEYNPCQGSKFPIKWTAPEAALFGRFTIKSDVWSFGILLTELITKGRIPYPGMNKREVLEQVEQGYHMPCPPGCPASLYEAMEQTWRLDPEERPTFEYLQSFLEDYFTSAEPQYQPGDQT

[13] = target: Tyrosine-protein kinase Fgr (Homo sapiens) (UniProt P09769); settings: at 1 µM
[14] = target: Vascular endothelial growth factor receptor 1 (Homo sapiens) (UniProt P17948); settings: at 0.1 µM
Chain of Vascular endothelial growth factor receptor 1 (Homo sapiens) (P17948 whole entry): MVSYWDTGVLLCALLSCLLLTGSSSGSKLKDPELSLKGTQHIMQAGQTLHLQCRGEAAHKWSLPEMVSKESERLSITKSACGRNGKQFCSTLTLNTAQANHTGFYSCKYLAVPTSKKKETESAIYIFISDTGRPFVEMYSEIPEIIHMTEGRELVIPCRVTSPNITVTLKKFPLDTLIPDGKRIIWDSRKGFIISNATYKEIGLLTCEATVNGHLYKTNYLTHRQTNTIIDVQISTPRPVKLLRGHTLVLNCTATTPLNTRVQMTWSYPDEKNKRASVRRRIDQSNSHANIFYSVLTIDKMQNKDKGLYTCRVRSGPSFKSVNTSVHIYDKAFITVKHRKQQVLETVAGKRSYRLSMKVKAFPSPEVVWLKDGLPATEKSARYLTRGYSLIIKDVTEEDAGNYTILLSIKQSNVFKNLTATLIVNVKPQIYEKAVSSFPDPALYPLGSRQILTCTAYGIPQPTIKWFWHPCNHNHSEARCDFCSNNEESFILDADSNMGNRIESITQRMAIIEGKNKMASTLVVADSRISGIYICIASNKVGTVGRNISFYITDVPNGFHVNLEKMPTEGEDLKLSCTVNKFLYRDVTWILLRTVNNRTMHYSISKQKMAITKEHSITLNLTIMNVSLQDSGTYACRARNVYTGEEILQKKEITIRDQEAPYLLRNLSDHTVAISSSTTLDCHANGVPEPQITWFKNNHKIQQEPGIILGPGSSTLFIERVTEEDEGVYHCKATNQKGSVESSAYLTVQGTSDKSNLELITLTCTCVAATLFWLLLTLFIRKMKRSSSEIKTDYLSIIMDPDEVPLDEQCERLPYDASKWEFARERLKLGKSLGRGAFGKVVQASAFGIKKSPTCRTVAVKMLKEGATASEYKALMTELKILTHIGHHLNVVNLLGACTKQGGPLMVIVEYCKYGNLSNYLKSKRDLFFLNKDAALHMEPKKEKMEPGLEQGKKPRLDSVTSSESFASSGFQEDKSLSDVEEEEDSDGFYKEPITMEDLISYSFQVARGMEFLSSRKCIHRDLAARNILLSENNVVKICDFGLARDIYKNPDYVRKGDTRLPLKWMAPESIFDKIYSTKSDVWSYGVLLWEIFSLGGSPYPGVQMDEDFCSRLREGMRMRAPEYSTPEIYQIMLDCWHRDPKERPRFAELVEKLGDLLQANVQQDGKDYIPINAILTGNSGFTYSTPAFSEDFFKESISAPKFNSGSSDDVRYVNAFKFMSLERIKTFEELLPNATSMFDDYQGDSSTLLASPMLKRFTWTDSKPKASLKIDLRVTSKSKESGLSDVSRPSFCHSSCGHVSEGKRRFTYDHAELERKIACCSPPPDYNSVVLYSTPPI

[15] = target: Vascular endothelial growth factor receptor 1 (Homo sapiens) (UniProt P17948); settings: at 1 µM
[16] = target: Receptor-type tyrosine-protein kinase FLT3 (Homo sapiens) (UniProt P36888); settings: at 0.1 µM
[17] = target: Receptor-type tyrosine-protein kinase FLT3 (Homo sapiens) (UniProt P36888); settings: at 1 µM
[18] = system: T1, Receptor-type tyrosine-protein kinase FLT3 (Homo sapiens), P36888 [D835Y]; settings: at 0.1 µM
T1 sequence (whole entry): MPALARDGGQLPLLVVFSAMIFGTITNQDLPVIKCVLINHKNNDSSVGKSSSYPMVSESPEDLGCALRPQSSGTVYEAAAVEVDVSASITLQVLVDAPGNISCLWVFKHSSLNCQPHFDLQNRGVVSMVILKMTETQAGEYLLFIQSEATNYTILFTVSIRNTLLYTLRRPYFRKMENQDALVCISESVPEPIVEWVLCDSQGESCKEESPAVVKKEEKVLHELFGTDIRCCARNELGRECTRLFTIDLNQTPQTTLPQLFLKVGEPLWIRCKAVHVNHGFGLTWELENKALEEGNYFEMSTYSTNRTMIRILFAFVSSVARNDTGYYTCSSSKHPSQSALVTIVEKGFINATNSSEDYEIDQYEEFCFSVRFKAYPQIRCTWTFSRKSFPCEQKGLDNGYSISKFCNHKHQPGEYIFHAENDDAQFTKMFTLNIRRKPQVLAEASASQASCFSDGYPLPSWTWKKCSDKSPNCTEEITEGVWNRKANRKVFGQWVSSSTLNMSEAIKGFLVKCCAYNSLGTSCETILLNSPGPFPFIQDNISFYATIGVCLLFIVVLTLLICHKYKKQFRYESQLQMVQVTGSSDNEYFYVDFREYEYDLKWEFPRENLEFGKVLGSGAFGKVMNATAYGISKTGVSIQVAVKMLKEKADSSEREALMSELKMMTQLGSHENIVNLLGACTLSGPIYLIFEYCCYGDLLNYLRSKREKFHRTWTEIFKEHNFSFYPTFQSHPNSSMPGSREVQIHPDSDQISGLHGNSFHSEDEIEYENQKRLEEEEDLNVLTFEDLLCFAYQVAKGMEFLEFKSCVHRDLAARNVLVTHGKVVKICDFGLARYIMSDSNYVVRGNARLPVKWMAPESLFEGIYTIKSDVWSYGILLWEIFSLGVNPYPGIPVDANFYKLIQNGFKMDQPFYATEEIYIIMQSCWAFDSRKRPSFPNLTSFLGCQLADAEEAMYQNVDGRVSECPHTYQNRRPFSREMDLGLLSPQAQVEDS

[19] = target: Non-receptor tyrosine-protein kinase TYK2 (Homo sapiens) (UniProt P29597); settings: at 1 µM;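 note: values are mean percent inhibition of TYK2 kinase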
[20] = target: T2, Tyrosine-protein kinase receptor TYRO3 (Homo sapiens) (UniProt Q06418); settings: at 0.1 µM;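 note: reported percentages are averaged inhibition values of TYRO3 kinase activity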
T2 sequence (whole entry): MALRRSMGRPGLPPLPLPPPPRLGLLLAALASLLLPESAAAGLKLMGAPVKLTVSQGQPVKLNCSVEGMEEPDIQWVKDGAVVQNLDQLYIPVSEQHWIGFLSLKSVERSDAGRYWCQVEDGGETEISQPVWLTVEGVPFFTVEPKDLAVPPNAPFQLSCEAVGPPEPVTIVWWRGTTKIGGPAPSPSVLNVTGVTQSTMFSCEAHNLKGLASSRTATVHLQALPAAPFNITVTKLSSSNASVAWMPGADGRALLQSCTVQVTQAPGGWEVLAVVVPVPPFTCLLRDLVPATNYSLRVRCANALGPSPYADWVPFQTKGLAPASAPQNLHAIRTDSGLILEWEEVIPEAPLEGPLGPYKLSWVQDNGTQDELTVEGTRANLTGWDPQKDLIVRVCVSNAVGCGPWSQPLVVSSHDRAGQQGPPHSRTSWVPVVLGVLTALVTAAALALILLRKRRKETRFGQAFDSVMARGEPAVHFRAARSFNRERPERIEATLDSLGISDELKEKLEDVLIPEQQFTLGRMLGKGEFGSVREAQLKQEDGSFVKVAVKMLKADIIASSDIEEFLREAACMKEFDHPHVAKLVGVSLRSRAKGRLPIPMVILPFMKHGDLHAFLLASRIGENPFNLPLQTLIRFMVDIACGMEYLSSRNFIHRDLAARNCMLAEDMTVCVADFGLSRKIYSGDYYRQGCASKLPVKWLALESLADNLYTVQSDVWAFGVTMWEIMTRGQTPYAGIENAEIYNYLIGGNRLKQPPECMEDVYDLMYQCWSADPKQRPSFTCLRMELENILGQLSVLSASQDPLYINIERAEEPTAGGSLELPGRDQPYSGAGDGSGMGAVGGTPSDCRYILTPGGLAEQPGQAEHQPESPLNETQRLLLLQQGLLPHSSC

Chain of Tyrosine-protein kinase Fes/Fps (Homo sapiens) (P07332 whole entry): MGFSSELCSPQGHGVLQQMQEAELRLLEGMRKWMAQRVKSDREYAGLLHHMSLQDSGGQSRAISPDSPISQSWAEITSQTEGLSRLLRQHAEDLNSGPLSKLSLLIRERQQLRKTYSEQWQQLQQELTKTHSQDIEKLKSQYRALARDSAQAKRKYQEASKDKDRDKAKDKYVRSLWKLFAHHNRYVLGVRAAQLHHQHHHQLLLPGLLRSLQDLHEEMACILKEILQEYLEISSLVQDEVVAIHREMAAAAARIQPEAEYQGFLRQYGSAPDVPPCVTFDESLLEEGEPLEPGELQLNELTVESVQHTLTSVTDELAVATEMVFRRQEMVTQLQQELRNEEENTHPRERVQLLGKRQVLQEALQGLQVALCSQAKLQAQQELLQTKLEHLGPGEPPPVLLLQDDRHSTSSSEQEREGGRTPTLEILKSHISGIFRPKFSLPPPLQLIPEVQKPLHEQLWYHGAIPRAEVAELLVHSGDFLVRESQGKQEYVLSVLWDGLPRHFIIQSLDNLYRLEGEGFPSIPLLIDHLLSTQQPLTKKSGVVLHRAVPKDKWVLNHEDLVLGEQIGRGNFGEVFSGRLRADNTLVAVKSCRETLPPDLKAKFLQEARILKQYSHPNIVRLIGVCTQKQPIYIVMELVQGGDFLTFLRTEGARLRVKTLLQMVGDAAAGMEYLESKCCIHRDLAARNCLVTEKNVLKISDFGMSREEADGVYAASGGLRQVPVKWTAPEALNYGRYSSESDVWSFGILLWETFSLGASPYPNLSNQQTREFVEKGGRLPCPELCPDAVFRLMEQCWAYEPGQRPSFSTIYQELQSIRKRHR

Compound	inhibition [1] [%]	inhibition [2] [%]	inhibition [3] [%]	inhibition [4] [%]	inhibition [5] [%]	inhibition [6] [%]	inhibition [7] [%]	inhibition [8] [%]	inhibition [9] [%]	inhibition [10] [%]	inhibition [11] [%]	inhibition [12] [%]	inhibition [13] [%]	inhibition [14] [%]	inhibition [15] [%]	inhibition [16] [%]	inhibition [17] [%]	inhibition [18] [%]	inhibition [19] [%]	inhibition [20] [%]
O=C(Nc1n[nH]c2nc(-c3ccc(O)cc3)c(Br)cc12)C1CC1	7.42	3.04	3.83	7.1	21.4	7.18	17.9	8.23	12.5	0.04	3.05	7.15	21.3	2.34	17.7	5.54	25.7	4.14	17.6	10.4
CN1CCN(CCCNc2nc3ccc(Oc4ccc(NC(=O)Nc5cc(C(F)(F)F)ccc5F)cc4)cc3[nH]2)CC1	3.71	1.57	1.53	-4.14	0.63	-1.49	1.51	-0.95	-0.55	-2.64	-0.18	1.31	8.15	12.7	40.7	15	61.2	-5.77	0.88	1.94
C/C(Nc1ccc(S(N)(=O)=O)cc1)=C1/C(=O)Nc2ccccc21	10.5	-2.91	-3.39	-4.77	6.33	0.2	21.1	0.94	21	1.73	3.59	0.92	11.4	10.8	23.6	13.9	62.9	7.17	6.88	1.52
O=C1NC(=O)C(c2cccc(Cl)c2)=C1Nc1ccc(Cl)c(C(=O)O)c1	2.51	2.13	2.52	3.46	16.2	8.43	20.6	6.79	24.8	-1.89	1.23	5.15	1.19	2.61	7.03	3.91	0.25	-6.52	-1.23	1.77
O=C(Nc1n[nH]c2nc(-c3ccco3)ccc12)C1CC1	2.89	1.02	1.51	2.13	2.39	-0.33	5.26	1.13	3.83	2.11	2.6	0.22	4.92	1.05	7.88	0.89	9.22	-0.89	-1.09	2.23
C[C@@H](Oc1cc(-n2cnc3ccc(OC4CCN(C)CC4)cc32)sc1C(N)=O)c1ccccc1Cl	3.96	2.48	3.52	2.78	9.26	4.51	8.58	4.86	9.86	-0.28	-1.19	3.65	4.89	1.54	3.12	3.07	14.4	1.72	-7.54	2.39
c1ccc(-c2n[nH]cc2-c2ccnc(-c3ccc(OCCN4CCOCC4)cc3)c2)nc1	5.42	0.55	0.54	3.52	5.55	4.12	7.12	3.61	5.31	4.68	4.93	4.14	6.86	3.88	15.6	-2.01	1.37	-0.15	1.87	-0.18
COC(=O)Nc1nc2ccc(Sc3ccc(NC(=O)Nc4cc(C(F)(F)F)ccc4F)cc3)cc2[nH]1	1.11	0.33	-0.58	-1.07	-3.15	0.25	4	2.1	2.77	3.12	-0.24	1.66	3.71	4.5	37.7	4.87	32.6	–	0.01	1.03
NS(=O)(=O)c1ccc(N/N=C2\C(=O)Nc3ccc(C(=O)NCCCn4ccnc4)cc32)cc1	–	2.9	3.18	1.31	4.32	3.11	8.85	4.75	5.37	-9.93	2.46	5.97	13.4	0.63	5.48	3.35	18.5	2.34	-1.72	4.1
Fc1ccc(-c2ncn(C3CCNCC3)c2-c2ccnc(Oc3ccc(F)c(F)c3)n2)cc1	3.96	2.73	2.2	-3.39	0.21	0.37	2.12	0.74	2.67	-2.57	-4.24	2.76	3.69	0.45	4.56	-1.09	4.18	-2.41	-5.44	1.82
Fc1ccc(-c2ncn(C3CCNCC3)c2-c2ccnc(Oc3ccc4c(c3)OCO4)n2)cc1	10.4	4.19	3.36	3.51	11.8	6.16	12	6.95	9.41	–	0.91	3.23	7.38	0.92	2.35	4.05	7.47	-0.87	-3.97	1.93
Fc1ccc(-c2nc3n(c2-c2ccncc2)CCS3)cc1	2.81	2.58	2.75	-4.07	1.42	-0.33	1.72	2.38	0.09	-6.29	-1.43	3.23	5.64	0.95	4.64	2.5	4.49	4.1	-3.88	2.21
CN(c1ccc(NC(=O)Nc2c(Cl)cccc2Cl)cc1)c1ccnc(Nc2cccc(CS(C)(=O)=O)c2)n1	77.2	11.1	22.5	6.14	-0.4	3.91	13.4	0.14	5.59	2.62	2.06	24.3	51.9	38.5	51	78.2	84.9	28.2	1.51	4.61
Fc1ccc(-c2ncn(CCCN3CCOCC3)c2-c2ccncc2)cc1	-1.08	-0.1	-0.6	0.01	-2.73	-1.34	2.45	0.86	2.18	-3	0.42	-2.23	3.21	-2.17	0.42	0.43	1.49	-3.55	-0.81	-0.71
